FBW7 activator: activators of human E3 ligase FBW7; AlphaScreen FBW7–phospho-cyclin E peptide binding, activator screen; normalized activity (activation), % at 26.1 µM; hit rate 0.13% among 650,000; AID 1259310; in the data active = normalized activity above about 1.9%;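 note: purified mutant Fbw7 with reduced substrate affinity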
GPR151 ag: human GPR151 activation. PathHunter beta-arrestin GPR151 cells, luminescence. activation, % at 11.2 µM. hit rate 1% among 650,000. Q8TDV0; in the data active = activation above about 4.9%;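 note: 0% = median of compound wells and 100% = cells with positive control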
Target sequence (Q8TDV0 whole entry, looked up): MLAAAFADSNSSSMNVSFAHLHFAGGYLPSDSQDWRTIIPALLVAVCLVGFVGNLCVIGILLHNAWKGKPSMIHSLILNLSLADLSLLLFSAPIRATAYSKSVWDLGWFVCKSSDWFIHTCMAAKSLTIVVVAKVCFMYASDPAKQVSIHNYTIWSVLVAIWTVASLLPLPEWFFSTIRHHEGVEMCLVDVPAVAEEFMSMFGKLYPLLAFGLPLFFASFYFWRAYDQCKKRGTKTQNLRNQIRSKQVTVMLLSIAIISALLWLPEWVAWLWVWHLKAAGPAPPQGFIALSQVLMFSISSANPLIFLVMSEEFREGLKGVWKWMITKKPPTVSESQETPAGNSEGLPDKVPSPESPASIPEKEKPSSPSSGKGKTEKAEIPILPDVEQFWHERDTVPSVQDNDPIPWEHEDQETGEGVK
MITF primary: human MITF inhibition, primary screen. AlphaScreen MITF homodimerization, bead proximity signal. hit rate 0.91% among 650,000. AID 1259374. inhibition, % at 2.6 µM; in the data active = inhibition above about 50%;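 note: 0% = vehicle wells with protein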
TEAD-YAP inh: TEAD-YAP interaction inhibition; HEK-TIYL cells, TEAD-Gal4/YAP UAS-luciferase luminescence; inhibition, % at 9.12 µM; hit rate 1.4% among 640,000; in the data active = inhibition above about 32%;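 note: 0% = median of test compound wells and 100% = reference inhibitor wells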
* hit, by the source's call. Most compounds without a hit are left out; they make up all but 3.5% or so of the library.

SMILES | FBW7 activator | GPR151 ag | MITF primary | TEAD-YAP inh
Cc1cc(C)nc(SCc2ccccc2Cl)n1 | 2.2* | -1 | 18 | -12
COc1ccc(CCNC(=O)CN(c2cccc(C)c2)S(C)(=O)=O)cc1OC | 0 | 2 | 1 | -7
CC12COC3(C(=O)Nc4nc5ccccc5s4)CC1CCC32C (centres undefined) | 0 | 0 | -3 | 67*
Cc1ccc2sc(-c3ccc(N)cc3)nc2c1 | 0 | -8 | 7 | 87*
COC(=O)c1ccc(C)c(NS(=O)(=O)c2ccc(OC)c(OC)c2)c1 | 0 | 1 | 4 | -1
CCC(CO)Nc1ccc2ncc(-c3cccc(NS(C)(=O)=O)c3)n2n1 (centres undefined) | 0 | 1 | -9 | 37*
O=C(/C=C\Nc1ccc2c(c1)OCO2)c1ccc2ccccc2c1 | 1 | -1 | 8 | -7
COc1ccccc1-n1c(SCC(=O)Nc2cccc(F)c2)nnc1-c1cccnc1 | 0 | -1 | 4 | 46*
O=S(=O)(c1ccccc1)N1CCN(Cc2ccco2)CC1 | 1 | 1 | 49 | -3
COc1ccc(CN2CCN(C(=O)CC(C)C)CC2)c(OC)c1OC | 0 | 0 | 40 | 7
CCNC(=O)CN(c1cc(C(F)(F)F)ccc1Cl)S(C)(=O)=O | 0 | 0 | 11 | 1
CN1CCN(c2ccnc3c(-c4ccc(O)cc4)cnn23)CC1 | -1 | 0 | 78* | 43*
CCOC(=O)c1c(NC(=O)c2ccc(C)cc2)sc(C(=O)Nc2ccccc2)c1C | 1 | 1 | -4 | -7
CCCCNc1ncnc2scc(-c3ccccc3)c12 | 1 | 3 | 19 | 56*
Oc1ccc(CCNc2nc(Nc3ccc4ncccc4c3)nc3nc[nH]c23)cc1 | 0 | 0 | 11 | 45*
COc1ccccc1NC(=O)CNC(=O)c1ccc(Br)cc1 | 1 | -1 | 17 | 1
COc1ccc(C(=O)N/N=C(\C)c2ccc(C#N)cc2)cc1OC | 0 | -1 | 1 | 41*
CCOc1ccc(N(C(C)C(=O)Nc2ccccc2OC)S(C)(=O)=O)cc1 (centres undefined) | 0 | -1 | 1 | 17
COc1cccc(NC(=O)CSc2nc(NC3CCCCC3)c3ccccc3n2)c1 | 0 | 1 | 14 | 44*
COCc1ccc([C@@H]2C[C@H]3CN(Cc4cccc(OC)c4)C(=O)[C@]34CCCN24)o1 | 1 | -2 | 12 | 13
COc1ccc(C2CC(=O)c3c([nH]c(C(=O)OCCSC)c3C)C2)cc1OC (centres undefined) | 0 | 2 | 18 | 44*
c1ccc(-n2cnc3c(NCCN4CCOCC4)nc(Nc4ccncn4)nc32)cc1 | 0 | -1 | 10 | 29
O=S(=O)(O)c1nc2ccccc2n1CCOc1ccccc1F | 0 | -1 | -4 | -9
O=c1/c(=C\c2ccc3c(c2)OCO3)sc2nc3ccccc3n12 | 0 | 0 | 6 | 38*
CCCN(CCC)C(=O)c1c(NC(=O)c2cccnc2)sc2c1CCCCC2 | 0 | 0 | -4 | -5
SMILES | FBW7 activator | GPR151 ag | MITF primary | TEAD-YAP inh
COc1ccc(Cl)cc1C(=O)Nc1ccc(-c2nc3cc(Cl)ccc3o2)cc1 | 0 | 0 | 4 | -29
CN(Cc1cc(Cl)c2cccnc2c1O)C1CCCCC1 | -1 | 3 | 37 | 83*
c1ccc(-c2nc(NCCCn3ccnc3)cc(-c3ccncc3)n2)cc1 | -1 | -2 | 44 | -4
CC(C)CCN(C(=O)CCl)c1c(N)n(Cc2ccccc2)c(=O)[nH]c1=O | 0 | -2 | 13 | 68*
COc1cc(N2CCOCC2)ccc1Nc1cc(NCc2ccccc2)c(C(F)(F)F)cn1 | 0 | -1 | 10 | -1
CCOC(=O)N1CCc2c(sc3c2C(=O)NC(c2ccc(Cl)cc2)N3)C1 (centres undefined) | 0 | 0 | 7 | 13
NS(=O)(=O)c1ccc(N/N=C/c2ccc(O)c(O)c2O)c([N+](=O)[O-])c1 | 0 | 3 | 70* | 2
CCc1nnc(/N=C2\NC(=O)CS2)s1 | 0 | 0 | -5 | 4
O=C(Nc1ccc2c(c1)OC(F)(F)O2)c1ccc(Cl)c([N+](=O)[O-])c1 | 0 | 0 | 10 | 34*
COc1ccc(CCNC(=O)CCCCCn2c(SCC(=O)NCC3CCCO3)nc3cc4c(cc3c2=O)OCO4)cc1OC (centres undefined) | 0 | 1 | -10 | 4
COc1c(Cl)cc(C(=O)NN)cc1Cl | 0 | -1 | 6 | 56*
Nc1nc(-c2ccc(O)c(O)c2)cs1 | 0 | 0 | 79* | 3
Cc1cccc(NC(=O)CSc2nncc(=O)[nH]2)c1C | 0 | 0 | 12 | 18
COc1ccccc1-c1cc(-c2ccccc2)nc(SCC(=O)c2ccc(C)cc2)c1C#N | 0 | 1 | 6 | 2
COc1ccc(-c2cn3cc(-c4ccccc4)nc3n2C)cc1 | 0 | -1 | -4 | 97*
